Results reported in PubChem BioAssay AID1159580 (chemical genetic matrix, 2015).
Values joined by “and” are separate entries in the source; they are usually repeats but may differ in a detail not shown here. Equal entries are not always repeated. The whole screen tested about 5,500 compounds, of which about 2,000 (36%) were called active. Inconclusive results (about 18%) are left out. No stated cut-off is given here; in the data, active means normalized growth mostly below about 0.91 (no sharp cut-off); inconclusive means no clear call, values can overlap the other calls; inactive means mostly above about 0.92. Some of the results follow.

Test: chemical genetic growth profiling, strain panel (AID 1159580);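 further: tested at 20 µM; growth read once vehicle control cultures reached saturation at 30 °C; 1 = growth at the plate median or of vehicle wells; lower values mean less growth of the strain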
Conditions: growth OD

Measured: normalized growth

O=C(O)c1cc2cc(F)ccc2[nH]1
inactive: S. cerevisiae deletion strains, locus YJR075W, strain HOC1, active compounds read low 1.01 | S. cerevisiae deletion strains, locus YKL009W, strain mrt4, active compounds read low 1 | S. cerevisiae deletion strains, locus YKL068W, active compounds read low 1.01 | S. cerevisiae deletion strains, locus YKL085W, strain MDH1 (second series), active compounds read low 1.01 | S. cerevisiae deletion strains, locus YKL085W, strain MDH1, active compounds read low 1.01 | S. cerevisiae deletion strains, locus YKL160W, strain elf1, active compounds read low 0.974 | S. cerevisiae deletion strains, locus YKL190W, strain CNB1, active compounds read low 0.999 | S. cerevisiae deletion strains, locus YKR001C, strain vps1, active compounds read low 1.02 | S. cerevisiae deletion strains, locus YKR026C, strain gcn3, active compounds read low 0.949 | S. cerevisiae deletion strains, locus YKR091W, strain srl3, active compounds read low 0.968 | S. cerevisiae deletion strains, locus YLL001W, strain dnm1, active compounds read low 0.976 | S. cerevisiae deletion strains, locus YLL026W, active compounds read low 0.996 | S. cerevisiae deletion strains, locus YLL041C, strain sdh2, active compounds read low 0.97 | S. cerevisiae deletion strains, locus YLR027C, strain aat2, active compounds read low 0.99 | S. cerevisiae deletion strains, locus YLR039C, strain RIC1, active compounds read low 1.02 | S. cerevisiae deletion strains, locus YLR058C, strain SHM2, active compounds read low 1.01 | S. cerevisiae deletion strains, locus YLR102C, strain apc9, active compounds read low 1.02 | S. cerevisiae deletion strains, locus YLR113W, strain HOG1, active compounds read low 0.948 | S. cerevisiae deletion strains, locus YLR221C, strain rsa3, active compounds read low 0.986 | S. cerevisiae deletion strains, locus YLR258W, strain gsy2, active compounds read low 0.987 | S. cerevisiae deletion strains, locus YLR262C, strain YPT6 (second series), active compounds read low 1 | S. cerevisiae deletion strains, locus YLR262C, strain YPT6, active compounds read low 1.04 | S. cerevisiae deletion strains, locus YLR268W, strain sec22, active compounds read low 1.02 | S. cerevisiae deletion strains, locus YLR320W, strain mms22, active compounds read low 1.01 | S. cerevisiae deletion strains, locus YLR330W, strain CHS5, active compounds read low 1.01 | S. cerevisiae deletion strains, locus YLR342W, strain FKS1 (second series), active compounds read low 1.01 | S. cerevisiae deletion strains, locus YLR342W, strain FKS1, active compounds read low 0.98 | S. cerevisiae deletion strains, locus YLR357W, strain rsc2, active compounds read low 0.976 | S. cerevisiae deletion strains, locus YLR370C, strain arc18, active compounds read low 0.989 | S. cerevisiae deletion strains, locus YLR371W, strain rom2, active compounds read low 1.01 | S. cerevisiae deletion strains, locus YLR384C, strain iki3, active compounds read low 0.965 | S. cerevisiae deletion strains, locus YLR418C, strain cdc73, active compounds read low 1.05 | S. cerevisiae deletion strains, locus YML016C, strain PPZ1, active compounds read low 1.01 | S. cerevisiae deletion strains, locus YML032C, strain rad52, active compounds read low 1.02 | S. cerevisiae deletion strains, locus YML120C, strain ndi1, active compounds read low 0.995 | S. cerevisiae deletion strains, locus YML124C, strain tub3, active compounds read low 1.01 | S. cerevisiae deletion strains, locus YMR058W, strain fet3, active compounds read low 0.985 | S. cerevisiae deletion strains, locus YMR078C, strain ctf18, active compounds read low 1.02 | S. cerevisiae deletion strains, locus YMR125W, strain sto1, active compounds read low 0.948 | S. cerevisiae deletion strains, locus YMR129W, active compounds read low 0.982 | S. cerevisiae deletion strains, locus YMR205C, strain PFK2, active compounds read low 1.03 | S. cerevisiae deletion strains, locus YMR223W, strain ubp8, active compounds read low 1.02 | S. cerevisiae deletion strains, locus YMR231W, strain pep5, active compounds read low 0.992 | S. cerevisiae deletion strains, locus YMR263W, strain SAP30, active compounds read low 1.01 and 0.999 | S. cerevisiae deletion strains, locus YMR307W, strain GAS1, active compounds read low 1.05 | S. cerevisiae deletion strains, locus YNL067W, strain RPL9B, active compounds read low 1.02 | S. cerevisiae deletion strains, locus YNL071W, strain lat1, active compounds read low 0.984 | S. cerevisiae deletion strains, locus YNL128W, strain TEP1, active compounds read low 1 | S. cerevisiae deletion strains, locus YNL153C, strain GIM3, active compounds read low 1.01 | S. cerevisiae deletion strains, locus YNL175C, strain NOP13, active compounds read low 0.952 | S. cerevisiae deletion strains, locus YNL183C, strain NPR1, active compounds read low 0.908 | S. cerevisiae deletion strains, locus YNL197C, strain WHI3, active compounds read low 0.949 | S. cerevisiae deletion strains, locus YNL209W, strain ssb2, active compounds read low 0.983 | S. cerevisiae deletion strains, locus YNL224C, strain SQS1, active compounds read low 0.973 | S. cerevisiae deletion strains, locus YNL233W, strain BNI4, active compounds read low 1.01 | S. cerevisiae deletion strains, locus YNL248C, strain rpa49, active compounds read low 0.969 | S. cerevisiae deletion strains, locus YNL250W, strain rad50, active compounds read low 1.01 | S. cerevisiae deletion strains, locus YNL271C, strain bni1, active compounds read low 1.01 | S. cerevisiae deletion strains, locus YNL298W, strain CLA4, active compounds read low 1.03 | S. cerevisiae deletion strains, locus YNL307C, strain MCK1, active compounds read low 1.02 | S. cerevisiae deletion strains, locus YNL322C, strain KRE1 (second series), active compounds read low 0.99 | S. cerevisiae deletion strains, locus YNL322C, strain KRE1, active compounds read low 1.01 and 0.971 | S. cerevisiae deletion strains, locus YNR049C, strain mso1, active compounds read low 0.97 | S. cerevisiae deletion strains, locus YNR052C, strain pop2, active compounds read low 1.02 | S. cerevisiae deletion strains, locus YOL006C, strain TOP1, active compounds read low 1.05 | S. cerevisiae deletion strains, locus YOL012C, strain htz1 0.97 | S. cerevisiae deletion strains, locus YOL147C, strain pex11, active compounds read low 1.01 | S. cerevisiae deletion strains, locus YOR001W, strain rrp6, active compounds read low 0.961 | S. cerevisiae deletion strains, locus YOR061W, strain CKA2, active compounds read low 1.01 | S. cerevisiae deletion strains, locus YOR069W, strain VPS5, active compounds read low 0.998 | S. cerevisiae deletion strains, locus YOR070C, strain gyp1, active compounds read low 1 | S. cerevisiae deletion strains, locus YOR080W, strain dia2, active compounds read low 0.977 | S. cerevisiae deletion strains, locus YOR083W, strain WHI5 (second series), active compounds read low 0.964 | S. cerevisiae deletion strains, locus YOR083W, strain WHI5, active compounds read low 0.965 | S. cerevisiae deletion strains, locus YOR106W, strain vam3, active compounds read low 0.972 | S. cerevisiae deletion strains, locus YOR136W, strain idh2, active compounds read low 1.02 | S. cerevisiae deletion strains, locus YOR144C, strain elg1, active compounds read low 1.01 | S. cerevisiae deletion strains, locus YOR184W, strain ser1, active compounds read low 1.02 | S. cerevisiae deletion strains, locus YOR231W, strain MKK1, active compounds read low 0.986 | S. cerevisiae deletion strains, locus YOR265W, strain rbl2, active compounds read low 0.98 | S. cerevisiae deletion strains, locus YOR270C, strain vph1, active compounds read low 1.03 | S. cerevisiae deletion strains, locus YOR290C, strain snf2, active compounds read low 0.946 | S. cerevisiae deletion strains, locus YOR316C, strain cot1, active compounds read low 1.02 | S. cerevisiae deletion strains, locus YPL051W, strain arl3, active compounds read low 0.997 | S. cerevisiae deletion strains, locus YPL055C, strain LGE1, active compounds read low 1.01 and 1.02 | S. cerevisiae deletion strains, locus YPL078C, strain atp4, active compounds read low 0.956 | S. cerevisiae deletion strains, locus YPL106C, strain sse1, active compounds read low 0.938 | S. cerevisiae deletion strains, locus YPL240C, strain hsp82, active compounds read low 0.963 | S. cerevisiae deletion strains, locus YPL241C, strain CIN2, active compounds read low 0.992 and 0.993 | S. cerevisiae deletion strains, locus YPL256C, strain CLN2, active compounds read low 1.01 | S. cerevisiae deletion strains, locus YPR119W, strain clb2, active compounds read low 1.01 | S. cerevisiae deletion strains, locus YPR141C, strain kar3, active compounds read low 1.01 | S. cerevisiae deletion strains, locus YPR163C, strain tif3, active compounds read low 1.01 | S. cerevisiae deletion strains, locus YPR167C, strain met16, active compounds read low 1.02 | S. cerevisiae deletion strains, strain wtn01, active compounds read low 1.02 | S. cerevisiae strains, strain wild type, active compounds read low 0.979
